Broadly, the AC50 is the concentration at which the activity in the assay is half-maximal.

Inconclusive results are not listed. Activity calls are given as the source filed them. How the source made its calls, unless noted: active means hit-call score of the fitted dose curve at least 0.9, where 1 is the maximum; inactive means score below 0.9.

Assay [1] is described as follows: CCTE_Harrill_HTTr_Viability_MCF7: CCTE's 6-hour Cell Viability Assessment for the High-Throughput Transcriptomics (HTTr) Platform, in MCF-7 cells cultured in DMEM + 10% fetal bovine serum, Harrill Lab (AID 2284010). The gist of the method: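 Cells were dosed with chemicals in an eight-point dilution series, imaged 6 hours later for propidium iodide uptake, and the endpoint was analyzed by bidirectional fitting against DMSO as negative control.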

Assay [2] can be described thus: CCTE_Harrill_HTTr_Apoptosis_MCF7: CCTE's 6-hour Apoptosis Assessment for the High-Throughput Transcriptomics (HTTr) Platform, in MCF-7 cells cultured in DMEM + 10% fetal bovine serum, Harrill Lab (AID 2284011). An outline of the steps:
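High-content imaging of CellEvent Caspase 3/7 Green signal follows a six-hour exposure, with eight concentrations per chemical. MCF-7 cells grown in DMEM plus 10% fetal bovine serum; activity fitted in both directions against DMSO.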

Assay [3] is described as follows: CCTE_Shafer_MEA_acute_spike_number: CCTE's Neural Acute Assay for Total Number of Spikes, Shafer Lab (AID 2284008).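 On AC50: curve fitted for decrease in spike count so AC50 reflects inhibitors.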 The gist of the method: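 Total spike count from 40 min recordings before and during compound exposure (0.03-40 uM), given as per-well percent change. Cortical cultures from rat, DIV 13 or 15, 37 C; adaptive detection threshold 8x rms noise.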
Assay [4] can be described thus: CCTE_Shafer_MEA_acute_firing_rate_mean: CCTE's Neural Acute Assay for Mean Firing Rate, Shafer Lab (AID 2284009).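 Further: analyzed for loss of signal so actives lower firing rate relative to DMSO.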 The gist of the method:
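Read-out: well-mean spike rate (spikes/recording length/electrodes), % change from 40 min pre-dose baseline to 40 min with compound. Rat cortical cultures, DIV 13 or 15, 37 C; 0.03-40 uM; DMSO as negative control.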

Assay [5] can be described thus: CCTE_Harrill_HTTr_CellCount_MCF7: CCTE's Cell Proliferation Assessment for the High-Throughput Transcriptomics (HTTr) Platform, Harrill Lab (AID 2284012; active means hit-call score of the fitted dose curve at least 0.9, where 1 is the maximum;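 further: cells exposed to compound for six hours; intended direction is loss of nuclei count meaning fewer cells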). An outline of the steps: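 Chemicals in eight-point dilution series are added to MCF-7 cells for six hours, nuclei are stained with Hoechst and imaged, and per-well nuclei counts are fitted in both directions relative to DMSO controls.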

Assay [6] in a line: CCTE_Shafer_MEA_acute_burst_number: CCTE's Neural Acute Assay for Single-Electrode Bursts, Shafer Lab (AID 2284013). An outline of the steps:
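Rat cortical cultures, DIV 13/15; 40 min baseline, then 40 min with compound 0.03-40 uM, 37 C. Spikes: 300-5000 Hz band-pass, threshold 8x rms noise. Readout = % change in single-electrode bursts vs baseline, loss-of-signal fit.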

Assay [7] in a line: CCTE_Shafer_MEA_acute_burst_duration_mean: CCTE's Neural Acute Assay for Mean Burst Duration, Shafer Lab (AID 2284014).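 Further: hits are decreases in mean burst duration relative to DMSO controls.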 An outline of the steps: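 Primary rat cortical neurons on 16-electrode MEA wells, treated on DIV 13 or 15 with compound (0.03-40 uM; ≥3 wells each). 40-min baseline and 40-min exposure recordings at 37 C; percent change in mean burst duration per well versus DMSO.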

The nature of assay [8]: CCTE_Shafer_MEA_acute_per_burst_spike_number_mean: CCTE's Neural Acute Assay for Average Number of Spikes Per Burst, Shafer Lab (AID 2284015).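 Further: hits are decreases in mean spikes per burst versus baseline.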 The gist of the method:
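Rat primary cortical neurons on 48-well MEAs (DIV 13 or 15) were treated with 0.03-40 uM compound at 37 C. Mean spikes per burst over 40 min were recorded before and after exposure and expressed as percent change from baseline, relative to DMSO.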

Assay [9] is described as follows: CCTE_Shafer_MEA_acute_interburst_interval_mean: CCTE's Neural Acute Assay for Mean Interburst Interval, Shafer Lab (AID 2284016).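 Further: percent change of mean interburst interval versus each well's own pre-dose baseline; curves fitted for decrease in interburst interval relative to DMSO.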 The gist of the method: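 Rat primary cortical neurons on 48-well MEAs at DIV 13 or 15 were exposed acutely to 0.03-40 uM. Spikes detected at 8x rms noise, 37 C. Mean interburst interval from 40 min recordings expressed as percent change from 40 min pre-treatment baseline.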

The nature of assay [10]: CCTE_Shafer_MEA_acute_burst_percentage_mean: CCTE's Neural Acute Assay for Percentage of Spikes in a Burst, Shafer Lab (AID 2284017).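 On AC50: curve fitted for loss of signal so potency reflects decreased burst percentage.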 The gist of the method: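 Primary rat cortical neurons on 48-well MEA plates, treated on DIV 13 or 15 at 0.03-40 uM. Spikes detected at 8x rms noise at 37C; percent change from 40-min baseline to 40-min post-dose recording, fitted versus DMSO.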

As for `C[C@H](CCC(=O)NCC(=O)O)[C@H]1CC[C@H]2[C@@H]3[C@H](O)C[C@@H]4C[C@H](O)CC[C@]4(C)[C@H]3C[C@H](O)[C@]12C`, the outcome in [1] and in [2] was inactive.

Take `COCCOCCOCCO`: the result in assay [1] was inactive.

Turning to `CS(C)=O`, the result in [1] and in [2] was inactive.

For `CC(CN=Cc1ccccc1O)N=Cc1ccccc1O` (stereo not given), the result in assay [3], in assay [4], in assay [1], in [5], in [6] and in assay [7] was inactive. Also, the molecule was called inactive in assay [9] and in assay [10]. For the same molecule, the AC50 in assay [8] was 15 µM (active).

Consider `C=CC(C)(O)CCC=C(C)C` (stereo not given), for which the call in [3], in assay [4], in assay [1], in assay [6], in assay [7] and in assay [8] was inactive. The result in assay [10] was inactive. In [9], the AC50 is 15 µM (active).

Consider `CCOC(=O)C(C#N)=C(c1ccccc1)c1ccccc1`, for which the molecule was called inactive in [3], in assay [4], in [6], in assay [7], in [8] and in assay [9]. Further, the molecule was called inactive in [10].

Regarding `O=CN1CCOCC1`, the molecule was called inactive in assay [3], in assay [4], in assay [6], in assay [7], in assay [8] and in assay [9]. In addition, in [10], the outcome was inactive.

For the molecule `CC(=O)O[C@@H]1CC2CCC1(C)C2(C)C` (stereo not given in full), the result in [1] and in assay [2] was inactive.

Consider `O=P(O)(O)O`, for which the result in assay [1], in assay [2] and in assay [5] was inactive.

Regarding `CCCN(CCC)S(=O)(=O)c1ccc(C(=O)O)cc1`, the result in assay [1] was inactive.

As to `CC1=CC[C@@]23C[C@@H]1C(C)(C)[C@@H]2CC[C@H]3C`, the outcome in assay [1] was inactive.

For `CCCSc1ccc2nc(NC(=O)OC)[nH]c2c1`, the result in assay [1] and in [2] was inactive.

On to `CCCCCCC(CO)CCCC` (stereo not given), for which the AC50 in [3] is 5.36 µM (active); in [4], 5.36 µM (active); in assay [9], 15 µM (active); in [10] it was 4.14 µM (active). The result in [6], in [7] and in assay [8] was inactive.

As for `COC(=O)c1ccc(C)cc1C1=NC(C)(C(C)C)C(=O)N1` (stereo not given) (tested in a mixture with another compound), the result in [1] was inactive.

In the case of `CC(C)NCC(O)COc1ccc(CC(N)=O)cc1` (stereo not given), the result in assay [1] and in assay [2] was inactive.

Take `C=C(C)[C@@H]1CC=C(C)C(=O)C1`: the result in [1] and in [2] was inactive.

Consider `COCCc1ccc(OCC(O)CNC(C)C)cc1` (stereo not given), for which the molecule was called inactive in assay [3], in assay [4], in [1], in assay [2], in assay [5] and in assay [6]. The result in assay [7], in [8], in assay [9] and in assay [10] was inactive.

In the case of `CC=Cc1ccc(OC)c(OC)c1`, the result in [1] was inactive.

With `C=CC(=O)OCCCC`, the outcome in assay [1] and in [2] was inactive.

`CN(C)C(=S)SC(=S)N(C)C`: the call in assay [3], in assay [4], in assay [6], in [7], in [8] and in assay [9] was inactive. In addition, the call in assay [10] was inactive.

For `CC1(C)C2=CCCC(C)(C)[C@]23CC[C@H]1C3`, the outcome in [1] and in assay [2] was inactive.

With `Cc1cc(C)nc(NS(=O)(=O)c2ccc(N)cc2)n1`, the result in [1] and in assay [2] was inactive.

Turning to `O=C(O)CCCCCCCCC(=O)O`, the outcome in [1] and in [2] was inactive.

As to `Nc1ccccc1[N+](=O)[O-]`, the outcome in assay [1] and in assay [2] was inactive.

As to `CC1(C)CCC[C@]2(C)[C@H]3CCO[C@]3(C)CC[C@@H]12`, the result in [3], in [4], in assay [6], in assay [7], in assay [8] and in [9] was inactive. Further, the molecule was called inactive in [10].

For the molecule `CCc1cc(Cc2cc(CC)cc(C(C)(C)C)c2O)c(O)c(C(C)(C)C)c1`, the outcome in assay [1] was inactive.

Regarding `O=C(Nc1ccc2c(O)c(N=Nc3ccc(N=Nc4ccc(S(=O)(=O)O)cc4)cc3)c(S(=O)(=O)O)cc2c1)c1ccccc1`, the outcome in assay [3], in assay [4], in [6], in assay [7] and in [8] was inactive. Further, the AC50 in assay [9] and in [10] was 15 µM (active) throughout.

Consider `CCOC(=O)c1ccc(N)cc1`, for which the outcome in assay [1] was inactive.

On to `Oc1c(Cl)cc(Cl)c(Cl)c1Cc1c(O)c(Cl)cc(Cl)c1Cl`, for which the AC50 in assay [3] is 0.266 µM (active); in assay [4], 0.266 µM (active); in assay [8], 0.155 µM (active); in [9], 0.122 µM (active); in [10], 0.163 µM (active). Also, the outcome in assay [1], in assay [2], in [6] and in [7] was inactive.

Turning to `Cc1ncc([N+](=O)[O-])n1CCO`, the outcome in assay [1] and in [2] was inactive.

Turning to `Brc1ccc(Br)c(Br)c1`, the outcome in assay [1] was inactive.

`CC1(C)O[C@@H]2C[C@H]3[C@@H]4CCC5=CC(=O)C=C[C@]5(C)[C@@]4(F)[C@@H](O)C[C@]3(C)[C@]2(C(=O)CO)O1`: the outcome in assay [1] was inactive.

For `CN(c1nccc(=O)[nH]1)C1CCN(c2nc3ccccc3n2Cc2ccc(F)cc2)CC1`, the outcome in [1] and in assay [2] was inactive.

As to `OCc1cccc(Oc2ccccc2)c1`, the result in [1], in assay [2] and in assay [5] was inactive.

On to `Cc1ccc(S(N)(=O)=O)cc1`, for which the outcome in assay [1], in [2] and in assay [5] was inactive.

On to `c1ccc2[nH]cnc2c1`, for which the outcome in assay [1], in assay [2] and in assay [5] was inactive.

For `CN(C)CCOc1ccc(/C(=C(/CCCl)c2ccccc2)c2ccccc2)cc1`, the half-maximal activity concentration (AC50) in assay [1] was 68.7 µM (active); in assay [2], 50 µM (active). For the same molecule, the molecule was called inactive in assay [5].

As to `C=CCOC(=O)CCCCCC`, the result in assay [1], in assay [2] and in [5] was inactive.

On to `CCC(C)=O`, for which the result in assay [1], in assay [2] and in [5] was inactive.

As for `COc1cc([C@@H]2c3cc4c(cc3[C@@H](O[C@@H]3O[C@@H]5CO[C@@H](C)O[C@H]5[C@H](O)[C@H]3O)[C@H]3COC(=O)[C@H]23)OCO4)cc(OC)c1O`, the result in assay [1], in assay [2] and in assay [5] was inactive.

As to `O=C(c1ccccc1)C(O)c1ccccc1` (stereo not given), the result in assay [1], in [2] and in [5] was inactive.

Values taken from PubChem BioAssay (EPA / NIEHS).
